The test system of test [1] is Aerobactin synthetase IucA (Klebsiella pneumoniae). Description: IucA aerobactin synthetase inhibitors, biochemical, Tocris library, absorbance (AID 1345561; call rule not given here;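 further: 100% = enzyme without compound and 0% = no enzyme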). To be noted: purified IucA enzyme assay, absorbance (OD) read-out; stronger effect = lower value;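 tested at 8 µM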.
Test [2] in a line: sensitizers of A549 cells to miR-34 induction, primary screen, imaging, A549 dox-inducible miR-34, nuclei and caspase counts (AID 1347080). As to conditions: A549 miR-34 inducible, Hoechst nuclei count, 48 h.
Test [3] in a line: viability rescue of complex I mutant cybrids, primary screen, cell-based, galactose medium, ATP luminescence (AID 1645843;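 active means z-score of at least 1.8 in each of two replicates, scored against plate mean and spread of sample wells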;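 further: positive z means more ATP and so rescue of galactose-driven cybrid death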). As to conditions: complex I mutant cybrid cells, 72 h, stronger effect = higher value.
The mark [4] stands for this setting: stronger effect = lower value, cell number ratio, induced over uninduced.
[5] abbreviates: measured here: relative caspase fold change +Dox/-Dox.
The mark [6] stands for this setting: measured here: total cells with miR-34 induction, stronger effect = lower value.
Where [7] appears, read: measured here: total cells without miR-34 induction.

23 molecules from PubChem BioAssay can be followed below.

Where “and” joins values, the source holds several entries; their conditions need not be identical. Identical values can stand only once. Calls of active or inactive are those of the source.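 How the source made its calls, unless noted: active means compounds whose cell count with miR-34 switched on is under 0.7 times the count with it off; inactive means the rest.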

For orientation: remaining activity means the signal under treatment as a percentage of the control signal. On to `c1ccc(N2CCN(CCCOc3ccc4c(c3)OCO4)CC2)cc1`, for which, in test [1], the remaining activity is 103% (inactive). Also, the results for the fold change in test [2] (setting [4]) and in test [2] (setting [5]) were 0.912 (inactive) and 0.762, respectively. For the same molecule, the cell count in test [2] (setting [6]) was 8370; in test [2] (setting [7]) it was 9180. Further, the z-score in test [3] is 0.385 (inactive).

Consider `CCCCCCCCC(=O)NCc1cc(OC)c(O)cc1I`, for which the remaining activity in test [1] was 120% (inactive). The fold change in test [2] (setting [4]) is 0.949 (inactive); in test [2] (setting [5]), 0.652. In addition, the cell count in test [2] (setting [6]) amounted to 8140; in test [2] (setting [7]) it was 8580. In test [3], the z-score was -0.615 (inactive).

Turning to `N#Cc1cc2[nH]c(=O)c(=O)[nH]c2cc1[N+](=O)[O-]`, the remaining activity in test [1] is 113% (inactive). Moreover, the fold change in test [2] (setting [4]) is 0.891 (inactive); in test [2] (setting [5]) it was 1.62. The cell count was 9010 in test [2] (setting [6]) and 10100 in test [2] (setting [7]). Further, in test [3], the z-score was 0.095 (inactive).

For `CSc1nc(NC2CCCC2)c([N+](=O)[O-])c(NC2CCCC2)n1`, the remaining activity in test [1] was 104% (inactive). The fold change in test [2] (setting [4]) is 0.932 (inactive); in test [2] (setting [5]), 1.24. The cell count in test [2] (setting [6]) was 7100; in test [2] (setting [7]) it was 7620. In test [3], the z-score was -0.215 (inactive).

Regarding `c1ccc(COCCCc2cnc[nH]2)cc1`, the remaining activity in test [1] is 112% (inactive). For the same molecule, the fold change was 0.883 (inactive) in test [2] (setting [4]) and 2.69 in test [2] (setting [5]). For the same molecule, the cell count was determined as 8520 in test [2] (setting [6]) and 9640 in test [2] (setting [7]). In addition, in test [3], the z-score is -0.18 (inactive).

`CCCCCS(=O)(=O)CCCCCCCCCCn1c(-c2ccc(O)cc2)c(C)c2cc(O)ccc21`: the remaining activity in test [1] was 96.6% (inactive). For the same molecule, the fold change in test [2] (setting [4]) was 1.01 (inactive); in test [2] (setting [5]), 0.732. Further, the cell count in test [2] (setting [6]) was found to be 1420; in test [2] (setting [7]), 1410. For the same molecule, the z-score in test [3] was -0.685 (inactive).

Regarding `CCCCCCCNS(=O)(=O)c1cccc2c(Cl)cccc12`, the remaining activity in test [1] is 95% (inactive). In addition, the fold change in test [2] (setting [4]) is 0.865 (inactive); in test [2] (setting [5]), 0.629. Besides, the cell count worked out at 8130 in test [2] (setting [6]) and 9410 in test [2] (setting [7]). The z-score in test [3] was -0.5 (inactive).

For `COc1cc([C@@H]2c3cc4c(cc3C(OC3OC5COC(C)OC5C(O)C3O)C3COC(=O)[C@@H]32)OCO4)cc(OC)c1O` (stereo partly drawn), the remaining activity in test [1] is 116% (inactive). For the same molecule, the figures for the fold change in test [2] (setting [4]) and in test [2] (setting [5]) were 1.07 (inactive) and 0.575, respectively. Also, the cell count in test [2] (setting [6]) came to 4900; in test [2] (setting [7]), 4590. Also, the z-score in test [3] was -0.765 (inactive).

Consider `Cc1ccc(CC2(O)CCN(CCOc3ccc(O)cc3)CC2)cc1`, for which the remaining activity in test [1] is 89.8% (inactive). Further, the fold change was 0.939 (inactive) in test [2] (setting [4]) and 2.38 in test [2] (setting [5]). The cell count came to 7760 in test [2] (setting [6]) and 8270 in test [2] (setting [7]). Also, in test [3], the z-score is -0.49 (inactive).

As to `O[C@@H]1[C@H](O)[C@@H](CCl)O[C@H]1n1cnc2c(NC3CC4CCC3C4)ncnc21` (stereo partly drawn), in test [1], the remaining activity is 108% (inactive). Moreover, the fold change is 0.921 (inactive) in test [2] (setting [4]) and 1.85 in test [2] (setting [5]). Moreover, the cell count in test [2] (setting [6]) came to 8570; in test [2] (setting [7]), 9310. Moreover, in test [3], the z-score was 1.96 (inactive).

With `COc1ccc(CC(=O)NC(/N=C(\NC#N)Nc2cccc3ncccc23)C(C)(C)C)cc1OC` (stereo not drawn), the remaining activity in test [1] is 122% (inactive). Moreover, the fold change in test [2] (setting [4]) was 0.95 (inactive); in test [2] (setting [5]) it was 1.31. The cell count in test [2] (setting [6]) was found to be 9530; in test [2] (setting [7]) it was 10000. Also, the z-score in test [3] was 0.08 (inactive).

On to `CCCc1c(OCC(O)COc2ccc3c(=O)cc(C(=O)O)oc3c2CCC)ccc(C(C)=O)c1O` (stereo not drawn), for which the remaining activity in test [1] was 110% (inactive). Also, the fold change in test [2] (setting [4]) was 0.998 (inactive); in test [2] (setting [5]), 0.8. The results for the cell count in test [2] (setting [6]) and in test [2] (setting [7]) were 8250 and 8260, respectively. In addition, the z-score in test [3] is 3.91 (active).

On to `COc1ccc(CN2C(=O)C(=O)c3cc(OC(F)(F)F)ccc32)cc1`, for which, in test [1], the remaining activity is 114% (inactive). Besides, the fold change is 0.793 (inactive) in test [2] (setting [4]) and 1.39 in test [2] (setting [5]). Further, the figures for the cell count in test [2] (setting [6]) and in test [2] (setting [7]) were 1960 and 2480, respectively. In addition, the z-score in test [3] is -1.04 (inactive).

Regarding `Clc1ccc(CCCOCCCN2CCCCC2)cc1`, the remaining activity in test [1] was 105% (inactive). Also, the fold change was 0.895 (inactive) in test [2] (setting [4]) and 1.39 in test [2] (setting [5]). In addition, the cell count was 7600 in test [2] (setting [6]) and 8480 in test [2] (setting [7]). In addition, in test [3], the z-score was -0.64 (inactive).

On to `Brc1cc2c(cc1[C@H]1Nc3ccccc3[C@H]3C=CC[C@H]31)OCO2` (racemic), for which the remaining activity in test [1] was 123% (inactive). For the same molecule, the results for the fold change in test [2] (setting [4]) and in test [2] (setting [5]) were 0.953 (inactive) and 1.69, respectively. Further, the cell count in test [2] (setting [6]) stood at 6570; in test [2] (setting [7]), 6900. The z-score in test [3] is -0.975 (inactive).

As for `C=C1C(=O)O[C@@H]2/C=C(\C)CC/C=C(\C)CC[C@@H]12`, in test [1], the remaining activity is 118% (inactive). In addition, the fold change in test [2] (setting [4]) was 1.04 (inactive); in test [2] (setting [5]) it was 1.29. Also, the cell count is 8100 in test [2] (setting [6]) and 7810 in test [2] (setting [7]). Further, in test [3], the z-score is -0.605 (inactive).

On to `CC(N)(C(=O)O)c1ccc(-c2nn[nH]n2)cc1` (stereo not drawn), for which the remaining activity in test [1] was 94.5% (inactive). Besides, the values for the fold change in test [2] (setting [4]) and in test [2] (setting [5]) were 0.913 (inactive) and 0.762, respectively. Moreover, the values for the cell count in test [2] (setting [6]) and in test [2] (setting [7]) were 8200 and 8980, respectively. Besides, the z-score in test [3] was 1.42 (inactive).

With `CCc1cc(C2NNC(C)C2c2ccc3c(c2)OCCO3)c(O)cc1O` (stereo not drawn), in test [1], the remaining activity was 92.2% (inactive). The figures for the fold change in test [2] (setting [4]) and in test [2] (setting [5]) were 1.01 (inactive) and 1.27, respectively. For the same molecule, the cell count in test [2] (setting [6]) came to 4520; in test [2] (setting [7]) it was 4490. Further, the z-score in test [3] was 0.625 (inactive).

With `O=C(O)CC/C=C\C[C@@H]1CO[C@H](c2ccccc2Cl)O[C@@H]1c1ccccc1O`, the remaining activity in test [1] is 75.4% (inactive). Besides, the fold change is 0.977 (inactive) in test [2] (setting [4]) and 0.805 in test [2] (setting [5]). The cell count was determined as 8270 in test [2] (setting [6]) and 8470 in test [2] (setting [7]). For the same molecule, in test [3], the z-score is 6.17 (active).

As to `c1cc2c(cc1C1CCCCC1)c1c3n2CCNC3CCC1` (stereo not drawn), the remaining activity in test [1] is 102% (inactive). In addition, the fold change in test [2] (setting [4]) was 1.06 (inactive); in test [2] (setting [5]), 1.07. In addition, the cell count in test [2] (setting [6]) was 430; in test [2] (setting [7]), 406. In addition, in test [3], the z-score was -1.23 (inactive).

Consider `c1ccc(CN2CCC3(CCc4ccccc43)CC2)cc1`, for which, in test [1], the remaining activity is 97.3% (inactive). Also, the fold change in test [2] (setting [4]) was 0.952 (inactive); in test [2] (setting [5]), 0.584. The cell count in test [2] (setting [6]) was 8830; in test [2] (setting [7]) it was 9280. In addition, the z-score in test [3] is 0.76 (inactive).

In the case of `OCCNCCCOc1cccc(Cl)c1Cl`, the remaining activity in test [1] is 98.9% (inactive). For the same molecule, the fold change in test [2] (setting [4]) is 0.929 (inactive) and 0.971 (inactive); in test [2] (setting [5]), 0.846 and 1.42. Besides, the cell count in test [2] (setting [6]) was 5820 and 3550; in test [2] (setting [7]), 6260 and 3660. In test [3], the z-score is -0.65 (inactive).

Turning to `Cn1cnnc1Sc1c([N+](=O)[O-])ncn1C`, in test [1], the remaining activity is 103% (inactive). Further, the fold change in test [2] (setting [4]) is 0.949 (inactive); in test [2] (setting [5]), 1.89. Besides, the cell count in test [2] (setting [6]) stood at 8370; in test [2] (setting [7]), 8820. Besides, the z-score in test [3] is -0.12 (inactive).
